TEAD-YAP block: TEAD-YAP interaction inhibition | HEK-TIYL cells, TEAD-Gal4/YAP UAS-luciferase luminescence | inhibition, % at 9.12 µM | 640,000 compounds, 1.4% hits | AID 1259422; in the data active = inhibition above about 32%;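 also: 0% = median of test compound wells and 100% = reference inhibitor wells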
GPR151 ag: human GPR151 activation | PathHunter beta-arrestin GPR151 cells, luminescence | activation, % at 11.2 µM | 650,000 compounds, 1% hits | AID 1508602; in the data active = activation above about 4.9%;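 also: 0% = median of compound wells and 100% = cells with positive control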
MITF inh: blocks human microphthalmia-associated transcription factor | 650,000 compounds, 0.91% hits | AlphaScreen MITF homodimerization, bead proximity signal | inhibition, % at 2.6 µM; in the data active = inhibition above about 50%;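 also: 0% = vehicle wells with protein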
FBW7 act: activators of human E3 ligase FBW7; Q969H0; AlphaScreen FBW7–phospho-cyclin E peptide binding, activator screen; normalized activity (activation), % at 26.1 µM; 650,000 compounds, 0.13% hits; in the data active = normalized activity above about 1.9%;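 also: purified mutant Fbw7 with reduced substrate affinity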
Target sequence (Q969H0 whole entry, looked up): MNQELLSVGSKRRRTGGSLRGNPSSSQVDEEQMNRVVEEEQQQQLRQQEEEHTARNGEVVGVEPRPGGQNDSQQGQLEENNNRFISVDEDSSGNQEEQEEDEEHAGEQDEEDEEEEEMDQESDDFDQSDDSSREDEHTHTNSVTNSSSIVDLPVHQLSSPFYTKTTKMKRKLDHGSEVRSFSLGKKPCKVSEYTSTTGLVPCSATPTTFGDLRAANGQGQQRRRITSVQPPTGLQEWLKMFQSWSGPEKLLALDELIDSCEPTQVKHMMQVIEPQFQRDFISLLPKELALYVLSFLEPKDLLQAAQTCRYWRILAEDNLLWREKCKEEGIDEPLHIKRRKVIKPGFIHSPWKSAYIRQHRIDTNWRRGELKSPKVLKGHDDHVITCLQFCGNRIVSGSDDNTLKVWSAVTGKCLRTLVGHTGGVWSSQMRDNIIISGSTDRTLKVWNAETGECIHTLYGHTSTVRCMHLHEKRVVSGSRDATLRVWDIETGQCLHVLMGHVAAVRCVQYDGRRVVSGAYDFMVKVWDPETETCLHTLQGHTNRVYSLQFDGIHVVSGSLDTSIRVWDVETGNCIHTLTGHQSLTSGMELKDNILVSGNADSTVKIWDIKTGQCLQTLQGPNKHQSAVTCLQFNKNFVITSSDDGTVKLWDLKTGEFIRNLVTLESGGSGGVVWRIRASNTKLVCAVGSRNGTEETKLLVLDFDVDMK
GPR151 confirm: confirmation of human GPR151 activators | AID 1508609 | shares compounds with GPR151 ag | GPR151 PathHunter beta-arrestin cells, luminescence, 90 min; % of EA-reagent control over plate median | 6,700 tested, under 10 active | activation, % at 11.2 µM;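 active = mean percent activation across replicates above the confirmation screen cutoff of 4.91%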
GPR119 counter: GPR119 activation, counter-screen for GPR151 activators. shares compounds with GPR151 ag. 6,700 compounds, 0.3% hits. GPR119 PathHunter beta-arrestin cells, luminescence, 90 min; 0 = compound-well median, 100 = enzyme-acceptor control. activation, % at 11.2 µM;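 active = mean percent activation in the counterscreen above 29.09%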;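 also: counterscreen on off-target GPR119 to flag nonselective hits from the GPR151 activator screen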
The depositor's hits bear a star. This is a sample that favours compounds with a hit; in the whole collection about 3.5% have one here.

Results for CC(=O)c1ccc(N2C(=O)C3C(C2=O)C2(CO)C=CC3(C)O2)cc1 (stereo not given) ?
TEAD-YAP block: 0.8; GPR151 ag: 5.5*; MITF inh: 8.5; FBW7 act: -0.1; GPR151 confirm: 0.1; GPR119 counter: -4.7

What do the screens show for `CC1(C)OC(=O)N2CCN3C(=O)OC(C)(C)C3(C)C(Br)=C21` (stereo not given)?
TEAD-YAP block: 6.9; GPR151 ag: 6.0*; MITF inh: 7.1; FBW7 act: 0.2; GPR151 confirm: -0.5; GPR119 counter: -2.5

What do the screens show for `CCOC(=O)C1=C(CN2CCCC2)NC(=O)NC1c1cccs1` (stereo not given)?
TEAD-YAP block: 3.6; GPR151 ag: -0.8; MITF inh: 4.2; FBW7 act: 0.7

What do the screens show for `CCOc1ccc(NC2=CC(=O)C=CC2=O)cc1`?
TEAD-YAP block: 7.9; GPR151 ag: 5.8*; MITF inh: 26.0; FBW7 act: -0.4; GPR151 confirm: 0.3; GPR119 counter: -1.6

Results for Cc1csc(Sc2ccc([N+](=O)[O-])cc2C(=O)OCC(=O)Nc2cc(C)on2)n1 ?
TEAD-YAP block: -1.6; GPR151 ag: 0.2; MITF inh: 13.0; FBW7 act: 0.0

Results for OCCN1CCN(Cc2c3ccccc3cc3ccccc23)CC1 ?
TEAD-YAP block: 12.8; GPR151 ag: -0.9; MITF inh: 11.2; FBW7 act: 0.6

Results for CCOC(=O)C1=C(CSc2nnc(N)s2)NC(=O)NC1c1cccc([N+](=O)[O-])c1 (stereo not given) ?
TEAD-YAP block: -0.5; GPR151 ag: 0.8; MITF inh: 3.5; FBW7 act: 0.1

What do the screens show for `CCOC(=O)C(C)Sc1ncnc2c1c(-c1ccccc1)cn2-c1ccc(OCC)cc1` (stereo not given)?
TEAD-YAP block: 0.6; GPR151 ag: 0.0; MITF inh: -9.4; FBW7 act: -0.1

What do the screens show for `Cc1ccc(CN2C(=O)CN(C3CCCCCC3)C(=O)C2c2ccccc2F)cc1` (stereo not given)?
TEAD-YAP block: 3.8; GPR151 ag: 2.0; MITF inh: -7.0; FBW7 act: 0.0

Results for O=C(NNc1ccc(C(F)(F)F)cc1[N+](=O)[O-])c1ccccc1 ?
TEAD-YAP block: 9.4; GPR151 ag: -0.9; MITF inh: 16.3; FBW7 act: 0.3

How did CC(=O)Nc1ccc(C(=O)Nc2ccc(CC(=O)O)cc2)cc1 do in these assays?
TEAD-YAP block: 2.0; GPR151 ag: 0.0; MITF inh: 3.4; FBW7 act: 0.0

What do the screens show for `CCOC(=O)C1C(c2ccccc2)NC(=S)NC1(O)C(F)(F)F` (stereo not given)?
TEAD-YAP block: 1.5; GPR151 ag: -0.4; MITF inh: -11.8; FBW7 act: -0.2

How did O=C(NCCc1c[nH]c2ccccc12)c1ccc(Cn2nnc3ccsc3c2=O)cc1 do in these assays?
TEAD-YAP block: 5.2; GPR151 ag: 1.8; MITF inh: 0.5; FBW7 act: -0.1

How did CCOc1cccc2sc(NC(=O)C3=COCCO3)nc12 do in these assays?
TEAD-YAP block: -16.9; GPR151 ag: 6.6*; MITF inh: 2.3; FBW7 act: -0.2; GPR151 confirm: 0.2; GPR119 counter: 9.7

Results for C/C(N)=C(/C#N)C(=O)COC(=O)c1nn(-c2ccccc2)c(=O)c2ccccc12 ?
TEAD-YAP block: 12.0; GPR151 ag: -2.7; MITF inh: -0.6; FBW7 act: 0.1

What do the screens show for `Cc1nc(-c2c(C(F)(F)F)oc3c(CN(C)C)c(O)ccc3c2=O)cs1`?
TEAD-YAP block: 10.1; GPR151 ag: 5.1*; MITF inh: -2.0; FBW7 act: -0.1; GPR151 confirm: -0.4; GPR119 counter: -5.4

What do the screens show for `CC(C)n1cnc2c(NCCN3CCOCC3)nc(Nc3ccc(-n4ccnc4)cc3)nc21`?
TEAD-YAP block: 14.5; GPR151 ag: 6.2*; MITF inh: 11.9; FBW7 act: 0.0; GPR151 confirm: -1.8; GPR119 counter: -15.2

How did CC1CCN(S(=O)(=O)c2cccc(-c3nnc(-c4cccc([N+](=O)[O-])c4)o3)c2)CC1 do in these assays?
TEAD-YAP block: 6.2; GPR151 ag: 5.6*; MITF inh: 0.1; FBW7 act: -0.1; GPR151 confirm: 1.2; GPR119 counter: 3.0

Results for Clc1ccccc1-c1ccc(CN2CCc3nncn3CC2)o1 ?
TEAD-YAP block: 8.6; GPR151 ag: 1.7; MITF inh: -0.4; FBW7 act: -0.1

How did CCN(CC)c1ccc(C(=O)NCCO)cc1 do in these assays?
TEAD-YAP block: -9.2; GPR151 ag: 0.5; MITF inh: 14.4; FBW7 act: 0.3

Results for C=CCNC(=O)CN1CCC(O)(c2cccnc2)CC1 ?
TEAD-YAP block: -8.5; GPR151 ag: 6.2*; MITF inh: -11.9; FBW7 act: -0.1; GPR151 confirm: -0.6; GPR119 counter: -2.9

What do the screens show for `CC(=O)Nc1cccc(C(F)(F)F)c1`?
TEAD-YAP block: -3.8; GPR151 ag: 0.3; MITF inh: -8.9; FBW7 act: -0.1

What do the screens show for `O=C/C(=C\Nn1cnnc1)c1nc2ccccc2o1`?
TEAD-YAP block: 2.3; GPR151 ag: 15.1*; MITF inh: 12.9; FBW7 act: -0.2; GPR151 confirm: -0.3; GPR119 counter: -6.6

What do the screens show for `CCCN(CCC)S(=O)(=O)c1ccc(NC(=O)c2ccccc2OCC)cc1`?
TEAD-YAP block: -2.6; GPR151 ag: -1.0; MITF inh: 0.4; FBW7 act: 0.7

How did CC(C)(C)OC(=O)NNC(=O)/C=C/c1cc(Br)ccc1F do in these assays?
TEAD-YAP block: 2.8; GPR151 ag: 5.2*; MITF inh: 2.1; FBW7 act: 0.1; GPR151 confirm: 2.5; GPR119 counter: 7.6

What do the screens show for `O=C(Nc1nc(-c2ccc(I)cc2)cs1)c1ccc(Cl)s1`?
TEAD-YAP block: -0.2; GPR151 ag: 5.5*; MITF inh: 0.2; FBW7 act: 0.1; GPR151 confirm: 1.9; GPR119 counter: 19.4

What do the screens show for `COc1ccc(C(N)=O)cc1NC(=O)CC(O)(C(F)(F)F)C(F)(F)F`?
TEAD-YAP block: -9.9; GPR151 ag: 7.3*; MITF inh: 48.4; FBW7 act: 0.0; GPR151 confirm: 0.0; GPR119 counter: -10.6

Results for COc1ccc(NC(=O)c2cc(-c3cccc(O)c3)on2)cc1 ?
TEAD-YAP block: -35.9; GPR151 ag: 0.0; MITF inh: 5.5; FBW7 act: 0.1

What do the screens show for `Cc1ccc(C)c(OC2=NS(=O)(=O)c3cc([N+](=O)[O-])ccc32)c1`?
TEAD-YAP block: 0.4; GPR151 ag: 2.6; MITF inh: -2.6; FBW7 act: -0.3

How did CCC(C)NC(=O)c1cn(-c2cccc(OC)c2)c(=O)c2ccccc12 (stereo not given) do in these assays?
TEAD-YAP block: -2.6; GPR151 ag: 5.4*; MITF inh: 3.2; FBW7 act: 0.0; GPR151 confirm: 0.2; GPR119 counter: 2.3

What do the screens show for `COc1ccc(-c2cc(N3CCN(C(=O)c4c(F)cccc4Cl)CC3)ncn2)cc1`?
TEAD-YAP block: -10.1; GPR151 ag: 1.4; MITF inh: -6.0; FBW7 act: 0.1

What do the screens show for `CCOC(=O)c1[nH]c(C)c(C(=O)Nc2ccc(OC)cc2)c1C`?
TEAD-YAP block: -3.7; GPR151 ag: -0.6; MITF inh: -0.7; FBW7 act: 0.1

High-throughput results: PubChem, The Scripps Research Institute Molecular Screening Center
